# In the library only some 1.6% were active in any assay of this set; here they are far more common.
# MLLE-PAM2 inh = inhibitors of PABP1 MLLE–PAM2 peptide binding, primary screen, biochemical, fluorescence polarization, FITC-PAM2, GST-MLLE; inhibition, % at 20 µM; Polyadenylate-binding protein 1 (Homo sapiens), P11940; AID 588489, 2011; 360,000 compounds, 0.36% hits; in the data active = inhibition above about 35%, passing the limit was not always enough;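 also: plate controls were DMSO wells with GST-MLLE for no effect and wells lacking GST-MLLE protein for full effect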
# PERK inhibitor = block of dimerizer-induced PERK translation repression, primary screen, PERK inhibitor project, CHO PERK-DD cells, SEAP luminescence, HTS; 220,000 compounds, 0.17% hits; AID 1416, 2008; inhibition, % at 5.6 µM; CHO PERK-DD fusion, SEAP luminescence translation reporter;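 active = inhibition above the mean inhibition of all tested compounds plus 3 SD, set separately per screening campaign, cut at about 2.9% in these data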;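 also: PERK kinase domain activated by AP20187 dimerizer at 100 nM; 0% = DMSO with dimerizer and 100% = rapamycin at 8.4 µM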
# eIF4E-4G inh = eIF4E–eIF4G protein interaction inhibitors, primary screen, biochemical, uHTS, TR-FRET, eIF4GI fragment. TR-FRET eIF4E-eIF4GI(517-606) binding, 2 h. Eukaryotic translation initiation factor 4E (Mus musculus) + Eukaryotic translation …. inhibition, % at 21.7 µM. AID 782, 2007. 220,000 compounds, 0.37% hits;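 active = inhibition above about 30%, limit read from the data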;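 also: 0% = full FRET control wells and 100% = background wells lacking eIF4GI fragment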
# PABP FP inh = PABP poly(A) RNA binding inhibitors, primary screen, biochemical, fluorescence polarization, uHTS | Polyadenylate-binding protein 1 (Homo sapiens), P11940 | 290,000 compounds, 1% hits | AID 2014, 2009 | inhibition, % at 35 µM;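 also: calls also rest on retests at 20 µM and on dose response follow-up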
# eIF4H FP inh = human eIF4H binding inhibitors, primary screen, translation initiation inhibitor project, biochemical, uHTS, fluorescence polarization. 290,000 compounds, 0.94% hits. inhibition, % at 35 µM. eIF4H fluorescence polarization binding assay;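 also: calls also rest on retests at 20 µM and on dose response follow-up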
# Starred values were filed as active, the others as inactive; ? = inconclusive; nt = not tested or not shown; + = active, no number; [ ] = remark or other dose. Unless noted, no rule for the calls is given here.
SMILES,MLLE-PAM2 inh,PERK inhibitor,eIF4E-4G inh,PABP FP inh,eIF4H FP inh
CCOC(=O)C1CCN(c2ccc(C(N)=O)cc2[N+](=O)[O-])CC1,-2,1,-2,2,-3
CC(C)C[C@H](N)c1cn([C@@H](CCCCN)C(=O)N2CCNCC2)nn1,10,1,2,52*,16
COc1ccc(/C=N/NC(=O)CCN2CCCCC2c2cccnc2)cc1Cn1cc([N+](=O)[O-])cn1 (stereo not drawn),5,-1,2,-8,-4
O=C(NNC(=O)C1CCCN(S(=O)(=O)c2ccc3ccccc3c2)C1)C1CC1 (stereo not drawn),-10,4.3*,-4,-4,-8
CCC(C)N(C(=O)CSc1ccc(NC(C)=O)cc1)C1CCS(=O)(=O)C1 (stereo not drawn),45*,2,1,-5,-16
Cc1ccc(N2CN=c3s/c(=C\c4ccccn4)c(=O)n3C2)cc1,-29,3.1*,-4,2,-10
CC(C)OC(=O)c1sc2nc(-c3ccccc3)ccc2c1N,13,1,3,-4,2
O=C(C1=C[C@@H]2[C@H]3C(=O)N(c4ccccc4Cl)C(=O)[C@H]3[C@@H](C(=O)c3ccc(Cl)cc3)N2C=C1)c1ccccc1,nt,-1,-1,12,52*
CC1=NNC(=O)C1CCC(=O)N/N=C(/C)c1ccc([N+](=O)[O-])cc1 (stereo not drawn),0,0,-1,24,8
O=C(CSc1nc(O)c(Cc2ccccc2)c(=O)[nH]1)c1ccccc1,41*,-1,-7,5,5
O=C(/C=C/c1ccco1)NCC1OCCc2ccccc21 (stereo not drawn),11,2,20,41*,87*
CCOc1cc(C2c3c(n[nH]c3C)C(=O)N2c2ccc(C)cc2)ccc1O (stereo not drawn),8,0,65*,5,-8
COc1ccc(NC(=S)NC(=O)Cc2ccccc2)cc1,34,nt,nt,1,-4
c1ccc(-c2nn3c(Cn4nnc5ccccc54)nnc3s2)cc1,26,0,5,0,11
COc1cccc(CN2CCN(Cc3cccc(Br)c3)CC2)c1OC,-4,nt,nt,4,3
O=C(CSc1nnc(Cn2nnc(-c3ccccc3)n2)n1-c1ccccc1)Nc1ccc(F)cc1,-12,-2,0,9,0
CCCCNC(=O)CN1C(=O)c2cccc(N)c2C1=O,39*,1,2,86*,85*
COc1ccccc1CNCc1ccc(OC)c(OC)c1OC,0,-1,3,4,0
CCCCn1c(/N=C/c2cc(OC)ccc2O)nc2ccccc21,-13,0,6,2,2
CCCCn1c(=O)c(CCC(=O)OCC(=O)NC(=O)NCCC(C)C)nc2ccccc21,18,0,11,58,+
COC(=O)CSc1ncnc2c1sc1nc3c(cc12)COC(C)(C)C3,-9,1,0,94,+
C[N+]1(CCn2ccc3ccccc32)CCCCC1,-121,1,2,2,3
O=C(O)CCC(=O)c1ccc2c(c1)OCCCO2,-1,0,0,-10,-10
COc1ccc(-c2nc(-c3ccc(Br)cc3)no2)c(OC)c1,-2,0,32*,-11,-9
CC(OC(=O)c1ccc2c(=O)n3c(nc2c1)CCC3)C(N)=O (stereo not drawn),-13,0,10,75*,4.5*
SMILES,MLLE-PAM2 inh,PERK inhibitor,eIF4E-4G inh,PABP FP inh,eIF4H FP inh
COc1ccc(N/C=C/C(=O)c2ccc3c(c2)OCO3)cc1OC,-21,0,-8,-8,3
Cc1cc(SCC(=O)NC(=O)NCc2ccco2)nc2c(C)cccc12,14,-1,4,27*,51*
COc1ccc(C(=O)OCC(=O)NCc2ccco2)cc1OC,-10,0,-1,29,89*
COc1ccc(NC(=O)C2(c3ccccc3)CCCC2)cc1,-12,0,1,0,-9
CC1CC1C(=O)OCC(=O)Nc1cccc([N+](=O)[O-])c1 (stereo not drawn),-1,1,2,56*,?
CC(C)(C)Cc1nc(-c2ccccn2)no1,2,1,6,-9,-1
CCOC(=O)COc1ccc(/C=C2/SC(=Nc3ccccc3)N(Cc3cccnc3)C2=O)cc1OC,2,-1,-7,-4,-4
O=C(CS(=O)(=O)c1cn(CC(=O)N2CCOCC2)c2ccccc12)Nc1ccccc1F,-1,nt,nt,-4,3
CC(NC(=O)CSc1nnc(CC(=O)Nc2ccc(Cl)c(Cl)c2)n1C)c1ccccc1 (stereo not drawn),-84,1,43*[fluorescence artefact?],23,9
Oc1c(Cl)cc(CN2CCOCC2)c2cccnc12,28,nt,nt,nt,nt
COc1ccc(Br)cc1/C=c1\sc2nc(-c3ccco3)nn2c1=O,19,nt,nt,87*,94*
CC1Cc2ccccc2N1C(=O)CN1C(=O)NC(C)(c2ccc3c(c2)OCCO3)C1=O (stereo not drawn),-42,-1,7,54*,0.5*
CCCCC1=CC2=CC(=O)C(C)(OC(=O)CC)C(=O)C2=CN1CCCCO (stereo not drawn),45*,nt,-7,36,62
C#Cc1ccc(CN2CCC(C(=O)Nc3ccc(Oc4ccccc4)nc3)CC2)cc1,-11,nt,nt,-10,-5
CC1(C)CC(=O)C2=C(C1)OC(N)=C(C#N)C21CCN(Cc2ccccc2)CC1,16,1,7,?,?
COc1ccc(-c2csc(NC(=O)CSc3n[nH]c(N)n3)n2)cc1,37*,1,0,-11,-7
Cc1ccc(C2C=C(c3ccccc3)Nc3ncnn32)cc1 (stereo not drawn),30,nt,nt,nt,nt
CCCOc1cccc(C(=O)NC(=S)Nc2ccccc2)c1,17,0,2,10,3
COc1cc(C2Nc3cccc4cccc(c34)N2)ccc1OC(C)=O,19,3,-12,88*,105*
O=C(NC1CCCCC1)c1nn2c(C(F)(F)F)cc(-c3ccco3)nc2c1Br,-10,1,5,-2,10
O=C(O)CCNc1ccc2c(c1)OCCO2,6,1,-16,89*,83*
CC(=O)Nc1ccc(SCC(=O)c2cc(C)n(-c3ccccc3F)c2C)cc1,40*,0,-1,-10,2
CC(=O)c1ccc2c(c1)C1C=CCC1C(c1ccc(S(=O)(=O)N3CCOCC3)cc1)N2 (stereo not drawn),24,0,-1,2,18
C[n+]1cccc(C2C(C#N)=C(N)Oc3c2ccc2ccccc32)c1 (stereo not drawn),-63,2,3,70*,32
Cc1cc(=O)n(-c2ccc(C(=O)O)cc2)[nH]1,8,1,-2,+,65*
COC(=O)C1=C(O)/C(=C\c2ccc(OCC(=O)Nc3ccccc3OC)cc2)N=C1C,-2,nt,nt,22,31
Nc1ccc(N2CCCCCC2)cc1,nt,0,3,71*,83*
O=C(CSc1nccc(=O)[nH]1)N1CCCc2ccccc21,38*,-1,-1,-2,-6

# Screening results (PubChem)
